RORg inh: inhibitors of mouse ROR gamma transcriptional activity; P51450; Drosophila S2 Gal4-RORgamma UAS-luciferase reporter, 20 h; Potency, µM (top dose mostly 53.6 µM), actives largely listed as inhibitors; 310,000 tested, 5.4% active; AID 2551; also: nearly all actives have a fitted effect of over 60% in size
Target sequence (P51450 whole entry, looked up, the tested form may be a part): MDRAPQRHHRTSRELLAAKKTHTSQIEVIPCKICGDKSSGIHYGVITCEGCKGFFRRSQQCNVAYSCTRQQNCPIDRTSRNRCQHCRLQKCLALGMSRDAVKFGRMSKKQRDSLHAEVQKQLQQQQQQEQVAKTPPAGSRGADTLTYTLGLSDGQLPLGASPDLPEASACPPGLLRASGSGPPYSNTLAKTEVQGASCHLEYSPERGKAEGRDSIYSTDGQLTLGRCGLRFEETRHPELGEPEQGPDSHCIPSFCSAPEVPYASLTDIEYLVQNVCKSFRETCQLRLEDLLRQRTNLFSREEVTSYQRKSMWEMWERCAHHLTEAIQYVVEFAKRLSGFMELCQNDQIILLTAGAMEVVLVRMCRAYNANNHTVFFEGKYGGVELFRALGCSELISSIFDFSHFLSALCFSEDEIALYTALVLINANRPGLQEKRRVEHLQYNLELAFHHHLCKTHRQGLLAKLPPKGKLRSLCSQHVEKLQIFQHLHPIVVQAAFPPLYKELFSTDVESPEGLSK
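A Gal4/UAS one-hybrid system in insect cells: metallothionein-promoter Gal4–ROR gamma fusion plus Photinus luciferase reporter. Copper sulfate 700 uM final, 20 hr ambient incubation, luminescent detection after 10 min with reagent.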
SW480 rerep: induces DNA re-replication in SW480 colon adenocarcinoma cells. 340,000 tested, 1.8% active. SW480 DNA re-replication, Hoechst DNA content imaging, 48 h. Potency, µM (series often up to 46.1 µM), most hits filed as activators; also: nearly all actives have a fitted effect of over 55% in size
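Cells (250 per well) received 23 nL compound or DMSO by pin tool and were kept 48 hr at 37 C, 5% CO2. Nuclei were then stained with Hoechst for 40 min and scanned for DNA content.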
KB-3-1 cytotox: kills parental KB-3-1 adenocarcinoma cells; KB-3-1 viability, CellTiter-Glo ATP luminescence, 72 h; Potency, µM (doses to about 46.1 µM), usual class: cytotoxic; 400,000 tested, 1.4% active; also: nearly all actives have a fitted effect of over 60% in size
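Luminescent ATP read-out (CellTiter-Glo) measures survival of drug-naive KB-3-1 cells after 72 h compound exposure at 37 °C. Titration series was screened from lowest to highest concentration, with DMSO vehicle plates as background controls.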
KB-V1 cytotox: kills drug-selected multidrug resistant KB-V1 cells | AID 1347076 | Potency, µM (top dose mostly 46.1 µM), usual class: cytotoxic | 400,000 tested, 3.4% active | KB-V1 MDR cells viability, CellTiter-Glo, 72 h; also: nearly all actives have a fitted effect of over 60% in size
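Cytotoxicity toward P-gp-expressing KB-V1 cells was determined as loss of CellTiter-Glo luminescence after 72 h at 37 degrees C. Compounds were tested in quantitative HTS format across a concentration range, with curves fitted to normalized data.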
MCF10A rerep: induces DNA re-replication in MCF 10a normal breast cells | MCF 10A DNA re-replication, Hoechst nuclear intensity, 48 h | Potency, µM (highest dose often 46.1 µM), hits mostly activators | 350,000 tested, 2.9% active | AID 624296; also: nearly all actives have a fitted effect of over 50% in size
Gal4-VP16 FLuc: Gal4-VP16 reporter inhibition counter-screen; Drosophila S2 Gal4-VP16 UAS-luciferase, luminescence, 20 h; Potency, µM (doses to about 53.6 µM), actives largely listed as inhibitors; 310,000 tested, 3.5% active; AID 2546;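 also: Gal4-VP16 expression switched on by copper sulfate through the metallothionein promoter; nearly all actives have a fitted effect of over 50% in size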
A number is an active result; - = inactive; ? = inconclusive; . = no result given; [ ] = remark or other dose. A selection: hits, their analogues and other compounds. The true share with any hit is near 10%. Calls follow the shape of the dose curve; as a rule, active = well fitted curve in the direction sought with a large enough effect; inconclusive = small, poorly fitted or top-dose-only effect, or another doubt; inactive = no such curve, though single readings can be large; an effect the other way counts as inactive or inconclusive.

SMILES	RORg inh	SW480 rerep	KB-3-1 cytotox	KB-V1 cytotox	MCF10A rerep	Gal4-VP16 FLuc
Cc1ccc(-c2nc(C#N)c(NCc3cccc4c3OCO4)o2)cc1	-	?	-	-	16µM	-
Cc1ccccc1-c1csc(C(C)(O)c2ccc(F)c(F)c2)n1 (centres undefined)	.	.	-	-	.	.
COc1ccc(N/C=C(\C#N)c2nc3ccccc3n2C)c(OC)c1	?	-	-	21µM	?	-
COc1cc(/C=N/Nc2ccc(F)cc2F)cc(OC)c1O	-	-	-	-	16µM	?
CC(Sc1c[nH]c2ccccc12)C(=O)O (centres undefined)	-	?	-	-	8.2µM	-
O=C(CN1CCCc2ccccc21)N/N=C/c1ccccc1	-	-	-	-	-	?
COc1ccc2c(c1)C(c1ccc3c(c1)OCO3)CC(=O)O2 (centres undefined)	-	.	.	.	.	-
CN(CCC#N)C(=O)COC(=O)c1ccccc1C(=O)c1ccc(Cl)c([N+](=O)[O-])c1	-	-	?	-	9.2µM	-
O=c1ccn(Cc2ccccc2)c2ccccc12	?	-	-	-	-	-
O=c1c2ccccc2[nH]c(=S)n1CCCN1CCN(c2ccccc2F)CC1	3.5µM	?	-	-	?	8.9µM
O=C(Nc1ccc2c(c1)OCO2)C1CC(c2ccccc2O)=NO1 (centres undefined)	1.6µM	-	-	?	-	?
COC(=O)C/C=C\[C@@H](C)[C@@H](/C=N\OC[C@@H](O)COCc1ccco1)NS(=O)(=O)c1ccc(C)cc1	-[10 µM]	.	.	.	.	-[10 µM]
CCC/C(O)=C1\C(=O)CCCC1=NCCc1c(C)[nH]c2ccc(OC)cc12	-	-	-	?	-	-
CCNc1ncc2nc(CCc3ccccc3)c(=O)n(Cc3cccc(OC)c3)c2n1	-	.	.	.	.	-
O=C(c1cc(COc2ccc(F)cc2Cl)on1)N1CCCC(OCc2cccnc2)C1 (centres undefined)	-	-	-	9.2µM	-	-
Cc1ccc(NC(=O)CCS(=O)(=O)c2cccc3nsnc23)c(C)c1	.	.	-	-	.	.
CN1CCN(c2ccc(Cl)cc2NC(=O)c2ccc(S(=O)(=O)N(C)C)cc2)CC1	?	11.2µM	-	-	-	-
O=S1(=O)C=C(SCc2ccc(Cl)c(Cl)c2)Nc2ccccc21	?	?	?	14.6µM	?	-
Cc1ccc(-c2nn(CC(=O)NCc3cc(-c4nn(C)c(=O)c5ccccc45)ccc3C)c(=O)c3ccccc23)cc1	?	6.51µM	23.1µM	7.31µM	9.2µM	-
Cc1ccc2c(c1)[C@H]1[C@H](CO2)[C@H](c2ccccc2)[C@]2(C)C(=O)Nc3ccc(Cl)cc3C(=O)N12	.	14.6µM	?	?	?	.
Cc1[nH]c2ccc(-c3nnc(SCC(=O)c4ccc(F)cc4)o3)cc2c1C	-	-	-	-	-	-
O=C(O)C#CC(=O)O	.	.	-	-	.	.
O=C(NNc1c2ccccc2nc2ccccc12)c1ccc(Cl)cc1	-	?	?	-	-	-
O=C(CCl)Nc1cccc2ncccc12	17.8µM	?	?	?	?	?
O=C(Nc1nc2ccc(S(=O)(=O)N3CCCCC3)cc2s1)c1ccncc1	-	-	-	-	-	-
SMILES	RORg inh	SW480 rerep	KB-3-1 cytotox	KB-V1 cytotox	MCF10A rerep	Gal4-VP16 FLuc
CN1CCN(C(=O)C(=O)c2cn(CC(=O)N3CCOCC3)c3ccccc23)CC1	.	.	-	-	.	.
Cc1c(Cl)cccc1NC(=S)NN1CCOCC1	10µM	-	-	-	-	?
CCN(CCS(=O)(=O)c1ccc(Cl)cc1)Cc1nc2ccccc2c(=O)[nH]1	.	-	-	7.3µM	-	.
CCOC(=O)N1CCC(n2c(=S)[nH]c3ccccc3c2=O)CC1	8.9µM	-	-	-	-	7.1µM
CCn1nc(C)c(CCN(C)C(=O)Nc2cc(OC)c(OC)c(OC)c2)c1C	.	.	-	-	.	.
COc1ccc(N2CCN(C(=O)c3cccc(N4C(=O)C5C6C=CC(C6)C5C4=O)c3)CC2)cc1 (centres undefined)	-	-	-	-	-	?
CCOc1cccc(OCCOCCOc2ccccc2C(C)=O)c1	-	-	-	15µM	-	-
O=C(NCc1ccccn1)c1ccc(Cn2cc(C(F)(F)F)ccc2=O)cc1	-	-	-	-	-	-
O=C(CCc1ccccc1)NC(=S)Nc1ccc(S(=O)(=O)N2CCOCC2)cc1	22µM	-	?	4.6µM	?	-
O=C(OCCN1C(=O)c2cccc3c(N4CCOCC4)ccc(c23)C1=O)c1ccc(Cl)cc1Cl	-	5.8µM	?	?	?	-
Cc1ccc(CNC(=O)c2cc3c(s2)-c2ccc(Cl)cc2SC3)cc1	.	.	-	-	.	.
CCCN1CCc2c(sc3nc(SC)n(-c4ccccc4)c(=O)c23)C1	-	?	-	-	18µM	-
O=C(Nc1ccc(Oc2ccccc2)cc1)c1ccc2nc([C@@H]3O[C@H](CO)[C@H](O)[C@H](O)[C@H]3O)[nH]c2c1	.	.	-	-	.	.
O=C(NCN1CCN(c2ccccc2)CC1)c1cnccn1	-	-	-	?	-	-
Cc1nn(C)c2c1c(C(F)(F)F)cc(=O)n2CC(=O)N1CCCCC1C (centres undefined)	.	.	-	-	.	.
CC(C)CN1CCC1(C)C(=O)Nc1cc(-c2ccccc2)nn1C (centres undefined)	.	.	-	-	.	.
CS(=O)(=O)c1ncc(Cl)c(C(=O)Nc2ccc(OC(F)F)cc2)n1	3.55µM	1.84µM	?	?	5.17µM	1.26µM
CC1(C)C(=O)N(CC(=O)Nc2ccc(OC(F)(F)F)cc2)c2ccccc21	.	.	-	-	.	.
COc1ccc(C(=O)N/N=C/c2cccc3cccnc23)cc1	0.56µM	?	?	?	?	2.2µM
C[C@H]1CN([C@@H](C)CO)C(=O)CCCn2cc(nn2)CO[C@@H]1CN(C)C(=O)Nc1ccc(N2CCN(C)CC2)cc1	.	.	-	-	.	.
COc1ccc(NC(=O)c2nc[nH]c2C(=O)N2CCC(C)CC2)cc1	13µM	-	-	?	-	?
COc1ccc(Cn2ccc3nc(C)c(C(=O)N4CCN(c5ccccc5F)CC4)cc3c2=O)cc1	.	.	-	-	.	.
CCOC(=O)c1ccc(OCC(=O)c2ccc(O)cc2O)cc1	0.25µM	-	-	-	-	1.1µM
CC1CC2=C(NC(=S)NC2c2cccc(F)c2)/C(=C/c2cccc(F)c2)C1 (centres undefined)	1µM	-	?	?	?	4.47µM
COc1ccc(CNC(=O)COC(=O)c2cc(C)oc2C)cc1	.	.	-	-	.	.
SMILES	RORg inh	SW480 rerep	KB-3-1 cytotox	KB-V1 cytotox	MCF10A rerep	Gal4-VP16 FLuc
CCN(C(=O)CSc1nc2n[nH]c(C)c2c(=N)n1-c1ccc(Cl)c(C)c1)c1cccc(C)c1	13µM	?	?	?	8.2µM	?
O=C(NC(=S)Nc1ccccc1C(=O)O)c1cncc(Br)c1	-[1.91 µM]	-	-	-	-	-
CC1=Nc2ccccc2/C1=C/c1nc(-c2ccc(C)s2)oc1O	-	-	-	?	-	?
O=C(Nc1ccn(Cc2ccccc2F)n1)c1ccc(COc2cc(Cl)ccc2Cl)o1	-	-	-	4.1µM	?	-
Cc1ccc(S(=O)(=O)NCl)cc1	-	-	.	.	-	-
Cc1ccccc1NS(=O)(=O)c1nnc(NC(=O)c2ccco2)s1	.	.	-	-	.	.
